Screens: PubChem, The Scripps Research Institute Molecular Screening Center
Sampled rows, rich in hits. Any-hit rate of the full collection: about 2.3%.
CHO-K1 Ca antag: M1 antagonist counterscreen hit in parental CHO-K1 cells | 0.6% of 360,000 active | inhibition, % at 3 µM | ATP-induced calcium, Fluo-8 fluorescence;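 active = inhibition above a per-plate cutoff, the plate's mean sample inhibition plus 3 SD, cut at about 24% in these data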;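 note: 0% = DMSO plus EC80 ATP and 100% = DMSO alone without ATP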
M1 PAM: potentiates human M1 receptor response to acetylcholine. 0.088% of 360,000 active. AID 588819. P11229. CHO-K1 hM1, Fluo-8 calcium fluorescence, ACh EC20; 0% = ACh EC20, 100% = maximal ACh. activation, % at 3 µM; in the data active = activation above about 19%, passing the limit was not always enough
Target sequence (P11229 whole entry, looked up): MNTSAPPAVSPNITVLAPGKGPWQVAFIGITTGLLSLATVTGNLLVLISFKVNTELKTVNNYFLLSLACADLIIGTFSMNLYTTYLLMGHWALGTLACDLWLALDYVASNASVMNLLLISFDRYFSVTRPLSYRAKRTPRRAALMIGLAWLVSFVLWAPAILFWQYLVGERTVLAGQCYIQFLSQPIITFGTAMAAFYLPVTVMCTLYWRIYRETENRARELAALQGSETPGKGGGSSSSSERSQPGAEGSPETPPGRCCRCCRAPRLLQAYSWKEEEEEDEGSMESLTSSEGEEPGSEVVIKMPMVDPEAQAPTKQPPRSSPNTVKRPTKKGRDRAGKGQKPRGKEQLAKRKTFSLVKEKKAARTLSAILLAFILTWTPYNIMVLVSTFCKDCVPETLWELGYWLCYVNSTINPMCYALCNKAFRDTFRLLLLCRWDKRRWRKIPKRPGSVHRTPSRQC
M1 ag: human M1 muscarinic receptor agonism | CHO-K1 hM1, Fluo-8 calcium fluorescence, agonist mode; 0% DMSO, 100% acetylcholine EC100 | activation, % at 3 µM | 0.33% of 360,000 active | P11229;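 active = activation above the run's mean compound activation plus 3 SD, cut at about 16% in these data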;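 note: peak over basal fluorescence ratio within a 140 s kinetic read after compound addition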
M1 antag: human CHRM1 antagonism | P11229 | CHO-K1 hM1, Fluo-8 calcium fluorescence, ACh EC80 antagonist | inhibition, % at 3 µM | 1.3% of 360,000 active | AID 588852;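 active = percent inhibition above its own plate's cutoff, namely the mean of that plate's compound wells plus 3 SD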;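 note: peak over basal fluorescence ratio during 140 s after agonist addition; 0% = ACh EC80 plus DMSO and 100% = DMSO alone without agonist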
M1 ag parental: counter-screen for M1 agonists: effect in parental CHO-K1 cells; activation, % at 3 µM; Fluo-8 calcium fluorescence; scaled to maximal ATP response, vehicle zero; 0.48% of 360,000 active; in the data active = activation above about 15%;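 note: untransfected CHO-K1 host cells lacking M1 receptor as counterscreen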
M1 PAM parental: M1 PAM counterscreen hit in parental CHO-K1 cells. 0.02% of 360,000 active. ATP EC20, Fluo-8 calcium fluorescence; 0% at ATP EC20, 100% at ATP max. activation, % at 3 µM;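 active = activation above the run cutoff, the mean activation of all test compounds plus 3 SD, cut at about 40% in these data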;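 note: peak over basal fluorescence ratio in a 140 s read after ATP addition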
* = called active by the depositor.

OC(c1cccs1)(c1cccs1)C1C[N+]2(CF)CCC1CC2 (configuration not stated) was read as CHO-K1 Ca antag -5, M1 PAM -22, M1 ag -8, M1 antag 83*, M1 ag parental 1 and M1 PAM parental 22.
`COc1cccc(NC(=O)CN(C)C(=O)[C@@H]2CCCN2C(=O)c2cccs2)c1` gave CHO-K1 Ca antag -13, M1 PAM 16, M1 ag -1, M1 antag -16, M1 ag parental 1 and M1 PAM parental 6.
C[N+](C)(C)CCCCCC(=O)/C=N/O was read as CHO-K1 Ca antag -16, M1 PAM -2, M1 ag 29*, M1 antag -7, M1 ag parental 1 and M1 PAM parental 22.
For CCC1CCCCN1CCCNC(=O)Cn1ncc2c(C)n(Cc3ccccc3Cl)c(C)c2c1=O (configuration not stated) the results were CHO-K1 Ca antag -2, M1 PAM -30, M1 ag -14, M1 antag 44*, M1 ag parental 0 and M1 PAM parental 3.
`CCS(=O)(=O)c1nc(S(=O)(=O)c2ccc(C)cc2)c(N2CCC(C)CC2)s1` gave CHO-K1 Ca antag -6, M1 PAM -1, M1 ag -4, M1 antag 5, M1 ag parental 0 and M1 PAM parental 7.
For COc1ccc(N2CCN(C(=O)C(=O)c3c[nH]c4ccccc34)CC2)cc1 the results were CHO-K1 Ca antag 8, M1 PAM -2, M1 ag 0, M1 antag 9, M1 ag parental 3 and M1 PAM parental -25.
CC(C)CCN1CCN(Cc2nc3ccccc3s2)CC1CCO (configuration not stated) was read as CHO-K1 Ca antag -16, M1 PAM 0, M1 ag -5, M1 antag -2, M1 ag parental 1 and M1 PAM parental 16.
Cc1ccccc1N1CCN(C2CCCN(C(=O)CCC(=O)N(C)C)C2)CC1 (configuration not stated) was read as CHO-K1 Ca antag 17, M1 PAM -2, M1 ag -6, M1 antag 9, M1 ag parental 0 and M1 PAM parental -18.
`CCOC(=O)C1=CCN(S(=O)(=O)c2ccccc2F)C1c1cccc(Cl)c1` (configuration not stated) gave CHO-K1 Ca antag 4, M1 PAM -14, M1 ag -10, M1 antag 25, M1 ag parental 1 and M1 PAM parental 11.
COc1cc(C)ccc1S(=O)(=O)N1CCN(C23CC4CC(CC(C4)C2)C3)CC1 was read as CHO-K1 Ca antag -9, M1 PAM -22, M1 ag -9, M1 antag 98*, M1 ag parental 0 and M1 PAM parental 14.
Screening CC(CCc1ccc(O)cc1)NCc1ccc(Br)cc1 (configuration not stated) returned CHO-K1 Ca antag -11, M1 PAM -24, M1 ag -8, M1 antag 32*, M1 ag parental 4 and M1 PAM parental 11.
CC1(OC(=O)C2CCCC2)C(=O)C=C2C=C(c3ccsc3)N(CC3CC3)C=C2C1=O (configuration not stated) was read as CHO-K1 Ca antag 7, M1 PAM -39, M1 ag -13, M1 antag 67*, M1 ag parental 0 and M1 PAM parental -11.
For CC(C)(C)OC(=O)[C@H](Cc1ccccc1)NC(=O)c1nc[nH]c1C(=O)NCC(=O)OCc1ccccc1 the results were CHO-K1 Ca antag -5, M1 PAM -7, M1 ag -3, M1 antag 7, M1 ag parental 0 and M1 PAM parental -14.
Screening CN1CCN(C(=O)N(c2ccccc2)c2ccccc2)CC1 returned CHO-K1 Ca antag -10, M1 PAM -14, M1 ag -8, M1 antag 24, M1 ag parental 1 and M1 PAM parental 14.
CC(C)Oc1ccc(N2CC(C(=O)Nc3ccccc3C(=O)NC3CC3)CC2=O)cc1 (configuration not stated) was read as CHO-K1 Ca antag -6, M1 PAM 3, M1 ag 1, M1 antag -7, M1 ag parental 0 and M1 PAM parental 7.
Screening NC(=O)c1c(-c2ccc(Cl)cc2Cl)csc1NC(=O)Cc1ccccc1 returned CHO-K1 Ca antag 22, M1 PAM -25, M1 ag -7, M1 antag 44*, M1 ag parental 11 and M1 PAM parental 9.
O=C(CNC1CCCC1)Nc1ccc(S(=O)(=O)N2CCCCC2)cc1 was read as CHO-K1 Ca antag -6, M1 PAM 0, M1 ag -10, M1 antag -3, M1 ag parental 2 and M1 PAM parental 10.
`CC(Oc1ccc2c(-c3ccccc3)cc(=O)oc2c1)C(=O)NC(Cc1c[nH]c2ccc(O)cc12)C(=O)O` (configuration not stated) gave CHO-K1 Ca antag 27*, M1 PAM -10, M1 ag -1, M1 antag 9, M1 ag parental 3 and M1 PAM parental -15.
Screening CC(=O)c1ccc(NC(=S)NCCc2ccc(S(N)(=O)=O)cc2)cc1 returned CHO-K1 Ca antag -21, M1 PAM 3, M1 ag -4, M1 antag -4, M1 ag parental 3 and M1 PAM parental 3.
`O=Nc1c(O)n(Cc2c(Cl)cccc2Cl)c2ccccc12` gave CHO-K1 Ca antag -10, M1 PAM -1, M1 ag 36*, M1 antag 6, M1 ag parental 0 and M1 PAM parental 16.
For CCN=C1SC(CC(=O)NCC)C(=O)N1CC (configuration not stated) the results were CHO-K1 Ca antag 15, M1 PAM 0, M1 ag 0, M1 antag -26, M1 ag parental 0 and M1 PAM parental -5.
`CN(Cc1cccnc1)C(=O)Cc1ccc(NS(=O)(=O)c2cccc(C(F)(F)F)c2)cc1` gave CHO-K1 Ca antag -6, M1 PAM 2, M1 ag -5, M1 antag 7, M1 ag parental 5 and M1 PAM parental -25.
For CCOc1ccc(S(=O)(=O)Nc2cnc3ccccc3c2)cc1 the results were CHO-K1 Ca antag 25*, M1 PAM 0, M1 ag 3, M1 antag 15, M1 ag parental 14 and M1 PAM parental 1.
CC(=O)c1cnc2c(-c3ccc(Cl)cc3)cnn2c1C was read as CHO-K1 Ca antag 30*, M1 PAM 6, M1 ag 0, M1 antag -8, M1 ag parental -1 and M1 PAM parental -8.
`C(=C\c1ccccc1)/CN1CCN(Cc2nc(Cc3ccccc3)no2)CC1` gave CHO-K1 Ca antag 6, M1 PAM -31, M1 ag -12, M1 antag 43*, M1 ag parental 0 and M1 PAM parental 16.
`CCCCc1nc2cc(C(=O)NCc3ccccn3)ccc2o1` gave CHO-K1 Ca antag 4, M1 PAM 0, M1 ag 0, M1 antag 8, M1 ag parental 0 and M1 PAM parental -21.
For Cc1cc[n+](CC(=O)c2cc3ccccc3oc2=O)cc1 the results were CHO-K1 Ca antag -3, M1 PAM -23, M1 ag -8, M1 antag 59*, M1 ag parental 0 and M1 PAM parental 17.
